Source: PubChem
Shown is part of a subset that was picked to be rich in hits.
Rtt109 Vps75: inhibitors of Candida albicans Rtt109/Vps75 histone acetyltransferase; purified Rtt109/Vps75, ThioGlo CoA-SH fluorescence, 4 h; 0.16% of 330,000 active; inhibition, % at 34.9 µM;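 active = inhibition of at least 50% in every replicate; inconclusive = best replicate reaches 50% inhibition but some replicates fall short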
Target sequence (Q5AAJ8 whole entry, looked up): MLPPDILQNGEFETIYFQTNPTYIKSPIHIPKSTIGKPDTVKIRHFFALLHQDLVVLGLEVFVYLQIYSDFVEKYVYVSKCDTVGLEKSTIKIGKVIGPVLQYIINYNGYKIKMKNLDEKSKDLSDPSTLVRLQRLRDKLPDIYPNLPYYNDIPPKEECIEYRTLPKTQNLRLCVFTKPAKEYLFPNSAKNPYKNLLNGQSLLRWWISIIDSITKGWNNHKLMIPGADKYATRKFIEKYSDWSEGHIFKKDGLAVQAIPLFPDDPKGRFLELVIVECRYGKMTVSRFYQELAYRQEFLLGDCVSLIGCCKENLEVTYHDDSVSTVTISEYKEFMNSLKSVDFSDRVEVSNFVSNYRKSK
Glyco luc inh: N-linked glycosylation inhibition | D54 ERlucT glycosylation luciferase reporter, 24 h; percent of 100 nM tunicamycin response | reporter increase, % at 12.5 µM | 0.23% of 360,000 active;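 active = mean luciferase reporter signal, scaled so untreated is 0 and the glycosylation-blocking control 100, at or above a set limit in every replicate; inconclusive = mean reaches the limit but not every replicate does; inactive = mean below the limit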;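 also: luciferase carries N-glycosylation sites so blocking glycosylation raises the light; 0% = median of neutral control wells and 100% = median of 100 nM tunicamycin wells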
DENV2 CPE rescue: inhibitors of DENV2 cytopathic effect. DENV2-infected cells, cytopathic effect rescue, plate reader. CPE inhibition, % at 9.99 µM. 1.7% of 350,000 active. AID 651640; in the data active = CPE inhibition above about 20%, passing the limit was not always enough; inconclusive = no clear call, values can overlap the other calls; tested in BHK-21 cells;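 also: 0% = median of neutral control wells and 100% = median of positive control wells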
PglD DTNB: PglD (C. jejuni) enzyme inhibition; 0.098% of 360,000 active; inhibition, % at 12.5 µM; purified PglD enzyme, DTNB colorimetric CoA detection; in the data active = inhibition above about 16%, passing the limit was not always enough; inconclusive = no clear call, values can overlap the other calls
Numbers without * were called inactive; ? = inconclusive; · = no result shown; ! = not confirmed by another sample.

SMILES	Rtt109 Vps75	Glyco luc inh	DENV2 CPE rescue	PglD DTNB
CC(C)n1c(/C=C/[C@H](O)C[C@H](O)CC(=O)O)c(-c2ccc(F)cc2)c2ccccc21	1.1	103.5*	·	0.4
O=C(C[C@H]1CC[C@@H]2[C@H](COC[C@H](O)CN2Cc2ccc(C(F)(F)F)cc2)O1)N1CCc2ccccc2C1	·	·	1.1	-1.1
O=C(Nc1ccc(N2CCCCC2)cc1)c1ccc([N+](=O)[O-])o1	1.0	-7.7	-6.1	-4.8
CC(=C/c1ccccc1)/C=N/Nc1nc(N2CCCCC2)nc(N2CCCCC2)n1	-3.2	-4.7	63.6*	1.6
CN(C)CC(=O)N1[C@H](C#N)[C@H](c2ccc(-c3cccc(C(=O)N(C)C)c3)cc2)[C@@H]1CO	·	·	?	1.5
CO[C@H]1CN(C)C(=O)c2cc(NS(=O)(=O)c3ccccc3C)ccc2OC[C@@H](C)N(S(C)(=O)=O)C[C@@H]1C	·	·	3.4	-1.8
Cc1ccccc1S(=O)(=O)N1C[C@@H](O)COC[C@H]2O[C@H](CC(=O)O)CC[C@@H]21	·	·	0.2	0.1
O=C(/C=C/Nc1ccccc1)c1ccccc1	4.2	-18.7	·	-1.8
CN(C)C(=O)c1cccc(-c2ccccc2[C@H]2[C@H](C#N)N(C(=O)C3CC3)[C@H]2CO)c1	·	·	6.4	·
O=C(C[C@H]1CC[C@H]2[C@@H](COC[C@H](O)CN2C(=O)Nc2ccccc2)O1)NCCc1ccncc1	·	·	52.8*	-0.1
Cc1ccc2c(COC(=O)CNC(=O)c3ccccc3)cc(=O)oc2c1	-3.8	-0.1	117.9*	·
COc1ccc2c3c(n(C)c2c1)[C@@H](CO)N(C(=O)Nc1ccc(F)cc1)CC31CN(S(=O)(=O)c2cccs2)C1	·	·	45.9*	·
O=C(CCN1CCCCC1)NCC[C@H]1CC[C@H](NC(=O)C2CC2)[C@H](CO)O1	·	·	7.2	4.7
COc1ccc(NC(=O)N(C)C[C@H]2OCCCC[C@H](C)Oc3ccc(NC(=O)C4CCCCC4)cc3C(=O)N([C@@H](C)CO)C[C@@H]2C)cc1	·	·	·	-0.3
COc1ccc(OC)c(-c2cc(C(=O)NCCCn3ccnc3)no2)c1	8.6	1.6	·	·
C[C@H]1CN([C@@H](C)CO)C(=O)c2cc(C3=CCCC3)cnc2O[C@@H]1CN(C)C(=O)c1ccc2c(c1)OCO2	·	·	9.1	0.8
C[C@H]1CN([C@@H](C)CO)S(=O)(=O)c2ccc(C#CC3CC3)cc2O[C@@H]1CN(C)C(=O)c1cnccn1	·	·	-7.0	1.6
C[C@H](CO)N1C[C@H](C)[C@@H](CN(C)C(=O)Nc2cccc3ccccc23)Oc2ccc(NC(=O)Cc3cn(C)c4ccccc34)cc2CC1=O	·	·	8.7	3.4
COc1ccccc1NC(=O)N[C@@H]1CC[C@@H](CCn2cc(-c3cccnc3)nn2)O[C@@H]1CO	·	·	2.3	3.9
COc1ccc(NC(=O)Nc2ccc3c(c2)CC(=O)N([C@@H](C)CO)C[C@H](C)[C@@H](CN(C)C)O3)cc1	·	·	-4.3	10.7
C=CCc1ccc(OCCCNC2CCCC2)c(OC)c1	0.7	-5.5	4.9	-0.1
COc1cccc(-c2nn(C)c3sc(C(=O)N4CCN(c5ccccn5)CC4)cc23)c1	51.3*	2.0	·	0.3
O=C(C[C@H]1CC[C@H]2[C@@H](COC[C@@H](O)CN2C(=O)Nc2cc(Cl)cc(Cl)c2)O1)N1CCCCC1	·	·	30.4*	1.8
COc1ccc([C@@H]2[C@@H]3C(=O)N(C(C)(C)C)C(=O)[C@@H]3[C@]3(Cc4ccccc4)C(=O)N(c4cccc(C)c4)C(=O)N23)cc1	-7.7	56.0*	·	4.1
CO[C@@H]1CN(C)C(=O)c2cc(NS(=O)(=O)c3ccccc3C)ccc2OC[C@@H](C)NC[C@H]1C	·	·	9.0	-8.5
SMILES	Rtt109 Vps75	Glyco luc inh	DENV2 CPE rescue	PglD DTNB
COc1ccc(NC(=O)N(C)C[C@H]2Oc3ccc(NC(=O)Nc4ccccc4)cc3C(=O)N([C@H](C)CO)C[C@@H]2C)cc1	·	·	-0.9	-9.6
O=C(CN1CCCc2ccccc21)NCc1ccc2c(c1)OCO2	64.0*	0.7	·	-6.3
CCCCCc1ccc(OCCCC[n+]2cccc(C)c2)c(CCCCC)c1	72.6*	10.7	·	·
CCn1c(C)c(CS(=O)(=O)c2ccccc2)[nH]c1=O	118.8*	0.7	9.0	·
c1ccc(-c2ccncc2)nc1	-8.0	2.5	79.0*	-6.1
O=C(N[C@H]1CC[C@@H](CC(=O)N2CCOCC2)O[C@H]1CO)c1ccccn1	·	·	3.3	-0.5
CC(C)C#Cc1ccc2c(c1)O[C@H](CN(C)C)[C@H](C)CN([C@H](C)CO)S2(=O)=O	·	·	-2.7	·
C[C@@H]1CN([C@@H](C)CO)C(=O)Cc2cc(NS(C)(=O)=O)ccc2O[C@H]1CN(C)Cc1ccc(Oc2ccccc2)cc1	·	·	29.8*	4.0
CC(C)(C)c1ccc(OCCNCc2ccccc2)cc1	4.4	2.8	-4.5	0.2
Cn1cc([C@@H]2C[C@H]3CN(Cc4cccc(Cl)c4)C(=O)[C@]34CCCN24)c(-c2ccccc2)n1	-3.6	0.4	9.2	6.0
COc1ccc(C(=O)c2sc(Nc3ccccc3)nc2N)cc1OC	-10.6	33.3*	3.8	-6.3
CO[C@H]1CN(C)C(=O)c2cc(NC(=O)c3ccccc3F)ccc2OC[C@H](C)N(CC2CCOCC2)C[C@H]1C	·	·	80.9*	7.4
COc1cc(C(=O)OCCc2cc3ccccc3c(=O)o2)cc(OC)c1OC	2.4	27.0*	-4.8	-3.8
CCCCN(C(=O)CSc1nnc(-c2ccccc2)o1)c1c(N)n(CCC)c(=O)[nH]c1=O	3.3	0.1	79.5*	2.8
C[C@@H]1CN([C@H](C)CO)C(=O)c2cc(NC(=O)Cc3ccccc3)ccc2O[C@@H](C)CCCCO[C@@H]1CN(C)Cc1ccc2c(c1)OCO2	·	·	13.4	-5.1
COC(=O)C[C@@H]1CC[C@H]2[C@H](COc3ccc(NS(=O)(=O)c4cccc(F)c4)cc3C(=O)N2C)O1	·	·	-5.9	15.8
O=C(N[C@@H]1C=C[C@@H](CC(=O)N2CCCCC2)O[C@@H]1CO)c1cccc(F)c1	·	·	3.2	5.9
CNC[C@H]1Oc2c(NS(=O)(=O)c3ccc(F)cc3)cccc2C(=O)N([C@H](C)CO)C[C@@H]1C	-2.5	-0.7	-2.1	-4.8
CC(C)NC(=O)Nc1cccc2c1O[C@@H](CN(C)C(=O)NC(C)C)[C@@H](C)CN([C@@H](C)CO)C2=O	·	·	65.9*	-1.3
Cc1ccc(S(=O)(=O)N2[C@@H]3CNC[C@H]2C3c2ccc(-c3ccc(C#N)cc3)cc2)cc1 (some centres undefined)	·	·	29.1*	·
C[C@H]1CN([C@@H](C)CO)C(=O)c2cc(NC(=O)C3CCCCC3)ccc2O[C@@H]1CN(C)S(C)(=O)=O	·	·	-0.5	-2.2
Nc1sc(-c2ccccc2)cc1C(=O)NCCN1CCOCC1	·	·	25.9*	·
CSCC[C@H](NC(=O)[C@H](Cc1ccccc1)n1c(=O)[nH]c2ccccc2c1=O)C(=O)N1CCC[C@H]1C(=O)O	-9.9	0.1	5.7	5.4
CCCC#Cc1ccc2c(c1)[C@@H]1[C@@H](CCN1C(=O)CC1CC1)[C@@H](CO)N2C	·	·	74.3*	-4.4
